The record followed here is PubChem BioAssay (NCATS).

Assay [1] deals with Atrial natriuretic peptide receptor 1 (Homo sapiens) (UniProt P16066). Briefly: Natriuretic polypeptide receptor (hNpr1) antagonism - Pilot screen (AID 1347049; calls by dose curve;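 further: agonist-evoked cGMP luminescence read 20 min after hNppA addition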; further: potency means the concentration at half of the fitted maximal effect). The essentials: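 Readout is cGMP-driven firefly luciferase luminescence in HEK293 cells carrying hNpr1 and a PDE5-domain GloSensor, read before and 20 min after 0.1 nM hNppA stimulation. Cells had 2% substrate reagent for 2 h and test compound for 30 min.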

Assay [2] addresses Atrial natriuretic peptide receptor 2 (Homo sapiens) (UniProt P20594). As to the kind of experiment: Natriuretic polypeptide receptor (hNpr2) antagonism - Pilot subtype selectivity assay (AID 1347050; calls by dose curve; further: potency means the concentration at half of the fitted maximal effect). A digest of the protocol: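 Pilot selectivity screen against hNpr2: HEK293 cGMP-sensor cells are treated with LOPAC1280 compounds, then with hNppC peptide at 1 nM final. The cGMP-driven luminescence change over 20 min at room temperature is the read-out.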

Assay [3] can be described thus: NS1 protein of Zika virus - qHTS assay to identify small molecule inhibitors in human HEK 293 cells (AID 1347053). Further: series mostly up to about 46 µM; nearly all actives have a fitted effect of over 55% in size. The essentials: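 HEK 293 cells pretreated with compound for 1 h, then infected with ZIKV MR766 (MOI 0.5) for 24 h at 37 C. NS1 detected by TR-FRET with two anti-NS1 antibodies; normalized to uninfected (0%) and infected (100%) wells.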
(In qHTS, concentration-response curves come from the screen itself.)

The target in assay [4] is T1, Tyrosine-protein phosphatase non-receptor type substrate 1 (Homo sapiens) + Leukocyte surface antigen CD47 (Homo sapiens) (UniProt P78324+Q08722). As to the kind of experiment: CD47-SIRPalpha protein protein interaction - HTRF assay qHTS validation (AID 1347058; active means well fitted curve in the direction sought with a large enough effect in the signal ratio, not every such curve was filed as active; the % refers to the signal ratio;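 further: recombinant soluble extracellular CD47 with His tag and biotinylated SIRPalpha domains; series mostly up to about 38 µM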). The essentials: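 TR-FRET read (Ch1/Ch2 ratio) of soluble extracellular CD47 and Avi-biotinylated SIRPalpha domains in PBS pH 7.4 with 0.05% IGEPAL; 7-point compound titration. Sequential 30 min room-temperature steps; non-biotinylated SIRPalpha as control inhibitor.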

Assay [5] has as its target T1, Tyrosine-protein phosphatase non-receptor type substrate 1 (Homo sapiens) + Leukocyte surface antigen CD47 (Homo sapiens). Briefly: CD47-SIRPalpha protein protein interaction - Alpha assay qHTS validation (AID 1347059).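 Further: bead proximity luminescence from CD47 binding SIRPalpha after compound preincubation with SIRPalpha.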 Further: potency means the concentration at half of the fitted maximal effect. A digest of the protocol:
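Binding is measured by AlphaScreen proximity: Ni-NTA acceptor beads capture His-CD47, streptavidin donor beads capture biotin-SIRPalpha. Each of three additions (SIRPalpha with compound, CD47, beads) incubates 30 min at room temperature protected from light.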

Assay [6] has as its target Parathyroid hormone/parathyroid hormone-related peptide receptor (Homo sapiens) (UniProt Q03431). Briefly: qHTS for PTHR1 Agonists: Optimization Screen against the NCGC LOPAC library (AID 1347079).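 Further: GloSensor cAMP luminescence in HEK-293 GP2 cells expressing human PTHR1 with IBMX.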 The essentials: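 Compounds were tested across a qHTS titration. PTHR1-expressing GP2 cells report cAMP rises via GloSensor luminescence after 1 hr compound exposure at 37C with IBMX present.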

Assay [7] in a line: qHTS of pediatric cancer cell lines to identify multiple opportunities for drug repurposing: Primary screen for TC32 cells (AID 1347089). Further: nearly all actives have a fitted effect of over 60% in size. Further: potency means the concentration at half of the fitted maximal effect. The essentials: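 Measured quantity: luminescence from CellTiter-Glo, reflecting metabolically active TC32 cells following 48 h of compound. Curves came straight from multi-point titrations, with 8 or 11 points in primary and 11 in confirmatory screening.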

The nature of assay [8]: qHTS of pediatric cancer cell lines to identify multiple opportunities for drug repurposing: Primary screen for DAOY cells (AID 1347090). Further: series mostly up to about 46 µM; nearly all actives have a fitted effect of over 55% in size. A digest of the protocol:
(§1)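 Cell viability, CellTiter-Glo luminescence; 500-1,000 cells/well, 8- or 11-point titration, 48 h compound exposure at 37 degrees C, 5% CO2. Controls: DMSO neutral, bortezomib 2.3 µM final as positive.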

A short description of assay [9]: qHTS of pediatric cancer cell lines to identify multiple opportunities for drug repurposing: Primary screen for SJ-GBM2 cells (AID 1347091). A digest of the protocol:
as §1

Molecules are shown by their SMILES. Results filed as inconclusive are left out. Active and inactive are the calls of the source. Unless noted, the call rests on the fitted dose curve; in most records, active means well fitted curve in the direction sought with a large enough effect; inconclusive means small, poorly fitted or top-dose-only effect, or another doubt; inactive means no such curve, though single readings can be large; an effect the other way counts as inactive or inconclusive.

Sequence of Atrial natriuretic peptide receptor 1 (Homo sapiens) (P16066 whole entry, looked up): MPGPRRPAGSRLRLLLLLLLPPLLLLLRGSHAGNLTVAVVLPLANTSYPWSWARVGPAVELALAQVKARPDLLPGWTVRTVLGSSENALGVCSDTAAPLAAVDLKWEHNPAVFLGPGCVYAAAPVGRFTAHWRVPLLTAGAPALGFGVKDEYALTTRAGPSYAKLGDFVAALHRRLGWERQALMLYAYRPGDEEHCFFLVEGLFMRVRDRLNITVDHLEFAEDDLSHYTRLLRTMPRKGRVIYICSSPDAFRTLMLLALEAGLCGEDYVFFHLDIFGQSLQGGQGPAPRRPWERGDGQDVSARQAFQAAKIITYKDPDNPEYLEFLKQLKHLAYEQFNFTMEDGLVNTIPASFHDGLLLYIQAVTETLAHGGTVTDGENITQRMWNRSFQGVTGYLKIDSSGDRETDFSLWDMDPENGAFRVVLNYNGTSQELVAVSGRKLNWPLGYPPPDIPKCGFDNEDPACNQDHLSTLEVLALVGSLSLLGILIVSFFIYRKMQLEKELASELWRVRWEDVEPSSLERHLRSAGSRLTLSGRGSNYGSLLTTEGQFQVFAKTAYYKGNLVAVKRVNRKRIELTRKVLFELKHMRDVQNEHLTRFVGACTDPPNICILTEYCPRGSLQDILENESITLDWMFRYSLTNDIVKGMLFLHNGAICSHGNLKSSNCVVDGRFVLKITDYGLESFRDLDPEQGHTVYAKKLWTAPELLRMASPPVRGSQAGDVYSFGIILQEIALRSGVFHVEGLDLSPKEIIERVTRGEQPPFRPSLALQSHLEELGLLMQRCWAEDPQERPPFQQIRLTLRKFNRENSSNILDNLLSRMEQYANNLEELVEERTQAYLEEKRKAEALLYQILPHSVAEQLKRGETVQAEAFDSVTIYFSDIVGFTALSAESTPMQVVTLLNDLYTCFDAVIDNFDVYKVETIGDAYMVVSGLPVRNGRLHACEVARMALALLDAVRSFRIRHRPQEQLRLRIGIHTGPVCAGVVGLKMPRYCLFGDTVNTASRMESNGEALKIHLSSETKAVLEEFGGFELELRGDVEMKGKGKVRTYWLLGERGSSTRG
T1 sequence (P78324 whole entry, looked up, the tested form may be a part): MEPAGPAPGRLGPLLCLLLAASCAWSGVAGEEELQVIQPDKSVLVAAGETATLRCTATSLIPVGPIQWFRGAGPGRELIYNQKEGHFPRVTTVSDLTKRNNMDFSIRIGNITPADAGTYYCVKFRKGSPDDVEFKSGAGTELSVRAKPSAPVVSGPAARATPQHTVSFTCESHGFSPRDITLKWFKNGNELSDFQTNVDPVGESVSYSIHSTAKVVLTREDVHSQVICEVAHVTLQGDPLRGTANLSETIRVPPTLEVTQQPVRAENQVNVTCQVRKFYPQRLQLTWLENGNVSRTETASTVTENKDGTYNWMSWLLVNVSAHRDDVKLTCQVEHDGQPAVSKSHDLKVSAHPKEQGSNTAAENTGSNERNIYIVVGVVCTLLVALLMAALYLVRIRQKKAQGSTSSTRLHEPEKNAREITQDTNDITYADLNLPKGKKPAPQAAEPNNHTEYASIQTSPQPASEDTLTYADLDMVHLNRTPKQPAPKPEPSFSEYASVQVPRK
T1 sequence (Q08722 whole entry, looked up, the tested form may be a part): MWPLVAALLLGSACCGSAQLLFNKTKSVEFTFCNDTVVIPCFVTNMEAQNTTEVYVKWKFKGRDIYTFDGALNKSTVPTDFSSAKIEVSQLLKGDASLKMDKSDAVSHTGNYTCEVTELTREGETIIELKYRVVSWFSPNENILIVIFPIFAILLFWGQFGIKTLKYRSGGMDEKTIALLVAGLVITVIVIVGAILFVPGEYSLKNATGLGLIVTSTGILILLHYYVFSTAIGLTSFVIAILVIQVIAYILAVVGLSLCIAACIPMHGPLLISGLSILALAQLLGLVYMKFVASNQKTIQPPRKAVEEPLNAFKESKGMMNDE
Sequence of Atrial natriuretic peptide receptor 2 (Homo sapiens) (P20594 whole entry, looked up): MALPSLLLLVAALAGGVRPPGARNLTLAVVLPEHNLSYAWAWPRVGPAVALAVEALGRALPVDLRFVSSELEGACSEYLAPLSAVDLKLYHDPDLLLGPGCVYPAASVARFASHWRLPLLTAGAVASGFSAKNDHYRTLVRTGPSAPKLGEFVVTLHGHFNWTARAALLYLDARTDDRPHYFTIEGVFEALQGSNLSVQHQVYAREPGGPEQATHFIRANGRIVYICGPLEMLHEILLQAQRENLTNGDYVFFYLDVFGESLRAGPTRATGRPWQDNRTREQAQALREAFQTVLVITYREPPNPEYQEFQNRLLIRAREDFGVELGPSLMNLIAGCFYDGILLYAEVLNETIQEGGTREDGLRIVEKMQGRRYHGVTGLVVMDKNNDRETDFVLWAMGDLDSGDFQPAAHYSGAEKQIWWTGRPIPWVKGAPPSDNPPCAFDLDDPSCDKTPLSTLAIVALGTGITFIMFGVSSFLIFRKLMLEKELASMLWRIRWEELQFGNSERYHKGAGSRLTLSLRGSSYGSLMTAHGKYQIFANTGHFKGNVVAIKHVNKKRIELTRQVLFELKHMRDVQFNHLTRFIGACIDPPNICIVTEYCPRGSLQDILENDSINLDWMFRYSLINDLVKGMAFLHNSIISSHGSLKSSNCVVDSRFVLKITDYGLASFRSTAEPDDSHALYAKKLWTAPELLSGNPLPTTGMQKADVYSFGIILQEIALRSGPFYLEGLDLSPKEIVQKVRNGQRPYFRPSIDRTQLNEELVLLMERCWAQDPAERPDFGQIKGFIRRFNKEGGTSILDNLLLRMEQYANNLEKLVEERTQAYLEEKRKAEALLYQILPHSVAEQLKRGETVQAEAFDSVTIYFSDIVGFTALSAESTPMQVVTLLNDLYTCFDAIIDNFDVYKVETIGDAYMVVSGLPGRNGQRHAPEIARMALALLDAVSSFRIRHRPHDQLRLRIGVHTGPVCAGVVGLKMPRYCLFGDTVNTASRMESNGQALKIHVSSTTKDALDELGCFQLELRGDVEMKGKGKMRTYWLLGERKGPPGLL
Sequence of Parathyroid hormone/parathyroid hormone-related peptide receptor (Homo sapiens) (Q03431 whole entry, looked up): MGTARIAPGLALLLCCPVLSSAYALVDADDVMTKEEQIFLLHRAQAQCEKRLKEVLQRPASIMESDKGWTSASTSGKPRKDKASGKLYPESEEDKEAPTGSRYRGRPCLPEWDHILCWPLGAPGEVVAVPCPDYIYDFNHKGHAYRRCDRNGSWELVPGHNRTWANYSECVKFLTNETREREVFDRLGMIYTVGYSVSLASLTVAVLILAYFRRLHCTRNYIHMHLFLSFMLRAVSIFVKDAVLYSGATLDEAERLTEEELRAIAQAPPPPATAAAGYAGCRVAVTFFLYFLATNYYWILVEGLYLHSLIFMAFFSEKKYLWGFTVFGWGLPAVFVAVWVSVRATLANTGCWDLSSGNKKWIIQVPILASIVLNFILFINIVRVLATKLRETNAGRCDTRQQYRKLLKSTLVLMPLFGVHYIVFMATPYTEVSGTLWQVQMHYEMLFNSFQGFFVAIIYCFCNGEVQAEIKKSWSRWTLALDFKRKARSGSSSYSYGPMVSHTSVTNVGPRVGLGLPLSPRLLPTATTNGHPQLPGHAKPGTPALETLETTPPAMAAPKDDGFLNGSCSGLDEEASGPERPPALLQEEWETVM

Turning to `Brc1ccc([C@H]2CN3CCSC3=N2)cc1`, the Potency result in assay [1], in assay [2], in [3] and in [5] was “inactive” in each case. Further, the outcome in [4] and in [6] was inactive.
On to `COc1ccccc1N1CCN(CCN2C(=O)CC3(CCCC3)CC2=O)CC1`, for which the Potency result in assay [1], in [2], in assay [3] and in [5] was “inactive” throughout. Besides, the outcome in [4] and in [6] was inactive.
As to `OCc1c[nH]c2ccccc12`, the Potency entry in assay [3], in assay [7] and in assay [8] was “inactive” throughout.
With `CO[C@@H]1[C@@H](O[C@@H]2O[C@H](C)[C@@H](O[C@H]3C[C@@](C)(O)[C@@H](O)[C@H](C)O3)[C@H](N(C)C)[C@H]2O)[C@@H](CC=O)C[C@@H](C)[C@@H](O[C@@H]2CC[C@H](N(C)C)[C@@H](C)O2)/C=C/C=C/C[C@@H](C)OC(=O)C[C@H]1OC(C)=O`, the Potency result in [3], in [7], in assay [8] and in assay [9] was “inactive” throughout.
As for `COc1ccc(-n2nc(CCC(=O)N(C)O)cc2-c2ccc(Cl)cc2)cc1`, the Potency result in assay [3] is “inactive”. The Potency in assay [7] is 16.7 µM (active).
For the molecule `COC(=O)C1=CO[C@@H](O)[C@@H]2C(CO)=CC[C@H]12`, the Potency result in [1], in assay [2], in assay [3] and in assay [5] was “inactive” in each case. Moreover, the result in assay [4] and in assay [6] was inactive.
Take `O=[N+]([O-])c1ccc(-c2nc(-c3ccc(F)cc3)c(-c3ccncc3)[nH]2)cc1`: the Potency result in [1], in [2] and in assay [3] was “inactive” in each case. For the same molecule, in assay [6], the result was inactive.
`Clc1ccc2c(c1)N=C(N1CCNCC1)c1ccccc1N2`: the Potency entry in [1], in assay [3] and in [5] was “inactive” in each case. Further, the Potency in assay [2] was 14.7 µM (active). Moreover, the outcome in assay [4] and in assay [6] was inactive.
Regarding `CN1CCCN(C(c2ccccc2)c2ccc(Cl)cc2)CC1` (configuration not stated), the Potency entry in assay [3], in [7] and in [8] was “inactive” each time.
Take `Nc1ncnc2n[nH]c(Nc3ccc(F)cc3)c12`: the Potency entry in assay [1], in [2], in [3] and in assay [5] was “inactive” in each case. In addition, the result in [4] and in assay [6] was inactive.
With `C/C=C(/C(=C/C)c1ccc(OC(C)=O)cc1)c1ccc(OC(C)=O)cc1`, the Potency result in assay [3] and in [7] was “inactive” throughout.
For the molecule `O=S(=O)(O)c1ccc2nc(-c3ccccc3)[nH]c2c1`, the Potency entry in assay [3] and in assay [7] was “inactive” throughout.
For `C[C@@]12CCC[C@H]1[C@@H]1CC[C@H]3C[C@@H](O)CC[C@]3(C)[C@H]1CC2`, the Potency entry in [3], in [7], in assay [8] and in assay [9] was “inactive” throughout.
Take `N[C@@H](Cn1ccc(=O)c(O)c1)C(=O)O`: the Potency result in assay [1], in [2] and in assay [3] was “inactive” in each case. Besides, the result in assay [4] and in assay [6] was inactive. Besides, in assay [5], the Potency was 0.0585 µM (active).
With `Cn1cnc2c(NCc3ccccc3)nc(NCCO)nc21`, the Potency result in assay [1], in [2], in assay [3] and in assay [5] was “inactive” in each case. In assay [6], the result was inactive.
For the molecule `CN(C)c1cc2c(Nc3ccc4c(cnn4Cc4ccccc4)c3)ncnc2cn1`, the Potency entry in assay [1], in [2], in assay [3] and in assay [5] was “inactive” in each case. The molecule was classed as inactive in assay [6].
As for `CC(=O)N(CC(O)CO)c1c(I)c(C(=O)NCCO)c(I)c(C(=O)NCC(O)CO)c1I` (configuration not stated), the Potency entry in assay [3], in assay [7], in [8] and in assay [9] was “inactive” throughout.
In the case of `O=C(c1cc(O)c(O)c(O)c1)c1ccc(O)c(O)c1O`, the Potency result in assay [3], in assay [7], in assay [8] and in [9] was “inactive” each time.
`CN1CCC(N(Cc2cccs2)c2ccccc2)CC1`: the Potency result in assay [3] and in assay [7] was “inactive” in each case.
With `Cc1nn(-c2ccccc2)c(C)c1/C=N/N1CCN(Cc2ccccc2)CC1`, the Potency entry in assay [1], in assay [2], in assay [3] and in assay [5] was “inactive” throughout. The outcome in [4] and in assay [6] was inactive.
`CCc1cc2cc(OC)c(OC)cc2c(Cc2ccccc2)n1`: the Potency result in [3], in assay [7] and in assay [8] was “inactive” throughout.
For the molecule `CC(C)N(CCC(=O)c1ccc2ccccc2c1)Cc1ccccc1`, the Potency in [1] was 13.5 µM (active). The result in assay [4] and in assay [6] was inactive. For the same molecule, the Potency result in assay [5] was “inactive”.
`C[N+](C)(C)CCO`: the Potency result in [1], in assay [2], in assay [3] and in assay [5] was “inactive” in each case. For the same molecule, the outcome in assay [4] and in [6] was inactive.
With `Cc1cccc(C)c1NC(=O)c1cc(S(N)(=O)=O)c(Cl)cc1O`, the Potency entry in [3], in assay [7], in [8] and in [9] was “inactive” throughout.
On to `N#C/C(=C1/SC[C@@H](c2ccc(Cl)cc2Cl)S1)n1ccnc1`, for which the Potency entry in [3] is “inactive”.
Take `CCOCCn1c(C2CCN(CCc3ccc(C(C)(C)C(=O)O)cc3)CC2)nc2ccccc21`: the Potency entry in assay [3], in assay [7], in [8] and in assay [9] was “inactive” in each case.
Turning to `CC1(C)S[C@@H]2[C@H](NC(=O)C(c3ccccc3)S(=O)(=O)O)C(=O)N2[C@H]1C(=O)O` (some centres not stated), the Potency result in assay [3], in assay [7], in assay [8] and in assay [9] was “inactive” throughout.
Consider `COc1cccc2c1[C@@H]1CN(CCCCn3c(=O)[nH]c4c(sc5ncc(-c6ccccc6)nc54)c3=O)C[C@@H]1CO2`, for which the Potency entry in [1], in [2], in assay [3] and in assay [5] was “inactive” throughout. In addition, in assay [6], the molecule was called inactive.
`COC(=O)[C@H]1[C@H]2C[C@@H]3c4[nH]c5cc(OC)ccc5c4CCN3C[C@H]2C[C@@H](OC(=O)/C=C/c2ccc(O)c(OC)c2)[C@@H]1OC`: the Potency result in assay [3], in assay [7] and in assay [8] was “inactive” each time.
Regarding `O=C(CCC1CCN(Cc2ccccc2)CC1)c1ccc2c(c1)NCCCC2`, the Potency result in assay [3], in [7] and in assay [8] was “inactive” each time.
Turning to `O=C1NC(=O)/C(=C/c2ccc3c(c2)OC(F)(F)O3)S1`, the Potency result in [2], in assay [3] and in [5] was “inactive” in each case. Also, the call in assay [6] was inactive.
As to `CCCc1ccc(OCC(=O)N2CCN(C(=O)COc3ccc(CCC)cc3OC)CC2)c(OC)c1`, the Potency entry in assay [3], in assay [7] and in assay [8] was “inactive” in each case.
For the molecule `OC1(c2ccc(Cl)cc2)CCNCC1`, the Potency result in [3], in assay [7], in assay [8] and in assay [9] was “inactive” each time.
Take `CC(C(O)c1ccccc1)N(C)CCOC(c1ccccc1)c1ccccc1` (configuration not stated): the Potency result in [3], in assay [7] and in assay [8] was “inactive” in each case.
For the molecule `O=C1NC(c2cccc([N+](=O)[O-])c2)=CCN1c1ccccc1O`, the Potency result in assay [1], in assay [2], in assay [3] and in assay [5] was “inactive” each time. Moreover, the outcome in assay [6] was inactive.
